We go through 8 sequences from PMC8384837, “Expanding the binding specificity for RNA recognition by a PUF domain”.

Holding throughout (assay): yeast three-hybrid, YBZ-1, SC-Leu-His + 0.5 mM 3-AT, 4 days
Details in all cases: tags: N-Gal4 AD-HA kept; label: inside an RPR1-promoter hybrid RNA with tandem MS2 sites; ssRNA

The target in one assay is PUM1 PUF domain R8-VFK (Homo sapiens, UniProt Q14671 828-1176, N1122V;Y1123F;Q1126K). In short, it runs like this: (§1)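 Each repeat of the Pumilio-1 PUF domain was randomized at its three base-contacting residues, and these libraries were co-expressed from a centromeric plasmid with matching RNA elements in strain YBZ-1. After four days on SC-Leu (input) or SC-Leu-His + 0.5 mM 3-AT (selection), the repeat regions were PCR-amplified and Illumina-sequenced. The interaction score compares variant frequency between input and selection as a log change, computed in log2 with a pseudocount of 1 for absent variants.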

In a further assay the target is PUM1 PUF domain R8-RRS (Homo sapiens, UniProt Q14671 828-1176, N1122R;Y1123R;Q1126S). The procedure, abridged:
as §1

For a further assay, the target named is PUM1 PUF domain R8-ARR (Homo sapiens, UniProt Q14671 828-1176, N1122A;Y1123R;Q1126R). In short, it runs like this: as §1
In another assay the target is PUM1 PUF domain R5-RYE (Homo sapiens, UniProt Q14671 828-1176, C1007R;R1008Y;Q1011E). In short, it runs like this: as §1
The next assay concerns the target PUM1 PUF domain R5-SKC (Homo sapiens, UniProt Q14671 828-1176, C1007S;R1008K;Q1011C). In short, it runs like this: as §1
The target of the next assay is T1, PUM1 PUF domain R6-NRS (Homo sapiens, UniProt Q14671 828-1176, Y1044R;Q1047S).
T1 sequence: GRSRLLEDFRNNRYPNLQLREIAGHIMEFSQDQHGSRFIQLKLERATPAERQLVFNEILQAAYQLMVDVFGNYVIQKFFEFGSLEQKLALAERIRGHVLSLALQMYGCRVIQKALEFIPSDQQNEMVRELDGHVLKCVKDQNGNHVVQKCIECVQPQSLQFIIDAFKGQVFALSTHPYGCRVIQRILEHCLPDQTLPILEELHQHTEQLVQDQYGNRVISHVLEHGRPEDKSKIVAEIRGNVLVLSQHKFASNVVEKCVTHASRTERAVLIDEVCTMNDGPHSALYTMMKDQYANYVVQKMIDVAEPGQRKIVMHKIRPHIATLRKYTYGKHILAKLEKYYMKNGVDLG
The procedure, abridged:
as §1

In another assay the target is PUM1 PUF domain R4-RIY (Homo sapiens, UniProt Q14671 828-1176, N971R;H972I;Q975Y). The procedure, abridged:
as §1

The target of a further assay is PUM1 PUF domain R4-GPY (Homo sapiens, UniProt Q14671 828-1176, N971G;H972P;Q975Y). In short, it runs like this:
as §1

In another assay the target is PUM1 PUF domain R5-RHL (Homo sapiens, UniProt Q14671 828-1176, C1007R;R1008H;Q1011L). In short, it runs like this: as §1
The target in the next assay is T2, PUM1 PUF domain R6-TWT (Homo sapiens, UniProt Q14671 828-1176, N1043T;Y1044W;Q1047T).
T2 sequence: T1 sequence with N216T, R217W, S220T
In short, it runs like this: as §1

In another assay the target is PUM1 PUF domain R5-HRE (Homo sapiens, UniProt Q14671 828-1176, C1007H;Q1011E). The procedure, abridged:
as §1

The next assay addresses T3, PUM1 PUF domain R6-CWV (Homo sapiens, UniProt Q14671 828-1176, N1043C;Y1044W;Q1047V).
T3 sequence: T1 sequence with N216C, R217W, S220V
The procedure, abridged:
as §1

Another assay deals with T4, PUM1 PUF domain R6-CWW (Homo sapiens, UniProt Q14671 828-1176, N1043C;Y1044W;Q1047W).
T4 sequence: T1 sequence with N216C, R217W, S220W
The procedure, abridged:
as §1

A further assay concerns the target PUM1 PUF domain R1-RRC (Homo sapiens, UniProt Q14671 828-1176, S863R;Q867C). In short, it runs like this: as §1
The next assay has as its target T5, PUM1 PUF domain R6-RRK (Homo sapiens, UniProt Q14671 828-1176, N1043R;Y1044R;Q1047K).
T5 sequence: T1 sequence with N216R, S220K
The procedure, abridged:
as §1

Residue numbers refer to the chain shown, from its start.

Take “GGCUAGAACUAGUGGAUCCCCCGGCGCCCGGCGGCUCGAGCCCGGGUAAGCGUAAAUAGUCUGCAUGCCGCCGGGCGCCAUGCCUGCAGGUCGACUCUAGAAAACAUG”: the binding signal with PUM1 PUF domain R8-VFK is 4.7 log2 enrichment (interaction score); with PUM1 PUF domain R8-RRS, 3.27 log2 enrichment (interaction score); with PUM1 PUF domain R8-ARR it was 2.33 log2 enrichment (interaction score).

“GGCUAGAACUAGUGGAUCCCCCGGCGCCCGGCGGCUCGAGCCCGGGUAAGUGUUAAUAGUCUGCAUGCCGCCGGGCGCCAUGCCUGCAGGUCGACUCUAGAAAACAUG”: the binding signal in the assay with PUM1 PUF domain R5-RYE was 4.59 log2 enrichment (interaction score); with PUM1 PUF domain R5-SKC it was 3.5 log2 enrichment (interaction score).

With “GGCUAGAACUAGUGGAUCCCCCGGCGCCCGGCGGCUCGAGCCCGGGUAAGUGUAAAUAGUCUGCAUGCCGCCGGGCGCCAUGCCUGCAGGUCGACUCUAGAAAACAUG”, the binding signal is 3.98 log2 enrichment (interaction score) with PUM1 PUF domain R6-NRS; 7.23 log2 enrichment (interaction score) in the assay with PUM1 PUF domain R4-RIY; 2.92 log2 enrichment (interaction score) with PUM1 PUF domain R4-GPY; 3.44 log2 enrichment (interaction score) with PUM1 PUF domain R5-RHL; 1.62 log2 enrichment (interaction score) with PUM1 PUF domain R6-TWT; 2.59 log2 enrichment (interaction score) in the assay with PUM1 PUF domain R5-HRE. Further, the binding signal with PUM1 PUF domain R8-RRS was 1.39 log2 enrichment (interaction score); with PUM1 PUF domain R6-CWV, 3.39 log2 enrichment (interaction score); with PUM1 PUF domain R6-CWW it was 3.56 log2 enrichment (interaction score); with PUM1 PUF domain R8-ARR, 1.18 log2 enrichment (interaction score).

As for “GGCUAGAACUAGUGGAUCCCCCGGCGCCCGGCGGCUCGAGCCCGGGUAAGUGUCAAUAGUCUGCAUGCCGCCGGGCGCCAUGCCUGCAGGUCGACUCUAGAAAACAUG”, the figures for the binding signal with PUM1 PUF domain R5-SKC, with PUM1 PUF domain R5-RHL and in the assay with PUM1 PUF domain R5-HRE were 1.38 log2 enrichment (interaction score), 5.23 log2 enrichment (interaction score) and 4.28 log2 enrichment (interaction score), respectively.

“GGCUAGAACUAGUGGAUCCCCCGGCGCCCGGCGGCUCGAGCCCGGGUAAGUGUAAAUCGUCUGCAUGCCGCCGGGCGCCAUGCCUGCAGGUCGACUCUAGAAAACAUG”: in the assay with PUM1 PUF domain R1-RRC, the binding signal was 2.87 log2 enrichment (interaction score).

Turning to “GGCUAGAACUAGUGGAUCCCCCGGCGCCCGGCGGCUCGAGCCCGGGUAAGUGUAAAUUGUCUGCAUGCCGCCGGGCGCCAUGCCUGCAGGUCGACUCUAGAAAACAUG”, the binding signal with PUM1 PUF domain R1-RRC was 2.93 log2 enrichment (interaction score).

Regarding “GGCUAGAACUAGUGGAUCCCCCGGCGCCCGGCGGCUCGAGCCCGGGUAAGUGAAAAUAGUCUGCAUGCCGCCGGGCGCCAUGCCUGCAGGUCGACUCUAGAAAACAUG”, the binding signal with PUM1 PUF domain R6-TWT was 4.15 log2 enrichment (interaction score); with PUM1 PUF domain R6-CWV, 1.98 log2 enrichment (interaction score).

For “GGCUAGAACUAGUGGAUCCCCCGGCGCCCGGCGGCUCGAGCCCGGGUAAGUGCAAAUAGUCUGCAUGCCGCCGGGCGCCAUGCCUGCAGGUCGACUCUAGAAAACAUG”, the binding signal with PUM1 PUF domain R6-RRK was 4.5 log2 enrichment (interaction score).
